The results in this text go back to PubChem BioAssay (Tox21).

Test [1] can be described thus: qHTS assay to test for compound auto fluorescence at 535 nm (green) in HEK293 cells (AID 720680). A general note: Quantitative high-throughput screening tests each substance at several concentrations.
Test [2] is described as follows: qHTS assay to test for compound auto fluorescence at 460 nm (blue) in HEK293 cell free culture (AID 720681). An outline of the steps:
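Test compounds were pinned into cell-free culture medium (DMEM with 10% FBS) and fluorescence was read directly at Ex/Em 405/460 nm. Signals were expressed as fluorescence equivalents of triamterene, with DMSO vehicle as control.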

Test [3] is described as follows: qHTS assay to test for compound auto fluorescence at 535 nm (green) in HEK293 cell free culture (AID 720682). The method, boiled down:
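DMEM + 10% FBS, cell-free; cpd or DMSO pinned in; Ex485/Em535 read; output as fluorescein-equivalent signal.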

The nature of test [4]: qHTS assay to test for compound auto fluorescence at 590 nm (red) in HEK293 cell free culture (AID 720683). An outline of the steps:
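Tox21 10K library compounds were pinned into cell-free DMEM with 10% FBS and fluorescence was read at excitation 540 nm. Activity is expressed as Rose Bengal sodium equivalency.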

Test [5] is described as follows: qHTS assay to test for compound auto fluorescence at 590 nm (red) in HepG2 cell free culture (AID 720684). An outline of the steps:
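Red fluorescence (540 nm excitation, 590 nm emission) was measured after compound transfer into cell-free MEM supplemented with 10% FBS. Values are equivalencies against Rose Bengal sodium.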

Test [6] is described as follows: qHTS assay to test for compound auto fluorescence at 460 nm (blue) in HepG2 cell free culture (AID 720685). The method, boiled down:
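Compound (23 nL) or DMSO pinned into cell-free MEM with 10% FBS; blue fluorescence read at 405/460 nm excitation/emission, expressed as auto-fluorescence equivalency to triamterene.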

A short description of test [7]: qHTS assay to test for compound auto fluorescence at 535 nm (green) in HepG2 cell free culture (AID 720686).
The nature of test [8]: qHTS assay to test for compound auto fluorescence at 460 nm (blue) in HepG2 cells (AID 720687). The method, boiled down:
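Cells (2,000/well in MEM with 10% FBS) attached overnight at 37 C, then were exposed to compound or DMSO for 1 hr at 37 C, 5% CO2. Fluorescence read at Ex/Em 405/460 nm, expressed as triamterene-equivalent signal.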

Test [9] concerns the target Glucocorticoid receptor (Homo sapiens) (UniProt P04150). The experiment in a line: qHTS assay to identify small molecule agonists of the glucocorticoid receptor (GR) signaling pathway (AID 720691; active = well fitted activation curve with a large enough effect in the signal ratio in the repeat runs, not every such curve was filed as active; the % refers to the signal ratio). The method, boiled down:
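Fluorescence intensity from LiveBLAzer B/G FRET substrate (2 h, room temperature) reports beta-lactamase expression driven by the glucocorticoid response element in GR-bla HeLa cells after 18 h compound exposure at 37 C.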

Test [10] shares this target. The test is described as follows: qHTS assay to identify small molecule antagonists of the glucocorticoid receptor (GR) signaling pathway (AID 720692; active = well fitted inhibition curve with a large enough effect in the signal ratio in the repeat runs, not every such curve was filed as active; the % refers to the signal ratio; also: potency is read from the fitted curve at half-maximal effect). The method, boiled down: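 HeLa GR-bla cells; cmpd + dex 5 nM final, 18 h 37 C; LiveBLAzer B/G FRET substrate 2 h RT; fluorescence intensity read. Antagonist mode, qHTS.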

Structures are written as SMILES. Values without a mark were called inactive. Records with an inconclusive call do not appear. Activity calls are given as the source filed them. Unless noted, calls follow the shape of the dose curve; as a rule, active = well fitted curve in the direction sought with a large enough effect in the repeat runs; inconclusive = weak or mixed curves; inactive = flat fitted curve, though single readings scatter.
% is scaled to controls: 0 for no effect and ±100 for the full control effect.

Chain of Glucocorticoid receptor (Homo sapiens) (P04150 whole entry, looked up): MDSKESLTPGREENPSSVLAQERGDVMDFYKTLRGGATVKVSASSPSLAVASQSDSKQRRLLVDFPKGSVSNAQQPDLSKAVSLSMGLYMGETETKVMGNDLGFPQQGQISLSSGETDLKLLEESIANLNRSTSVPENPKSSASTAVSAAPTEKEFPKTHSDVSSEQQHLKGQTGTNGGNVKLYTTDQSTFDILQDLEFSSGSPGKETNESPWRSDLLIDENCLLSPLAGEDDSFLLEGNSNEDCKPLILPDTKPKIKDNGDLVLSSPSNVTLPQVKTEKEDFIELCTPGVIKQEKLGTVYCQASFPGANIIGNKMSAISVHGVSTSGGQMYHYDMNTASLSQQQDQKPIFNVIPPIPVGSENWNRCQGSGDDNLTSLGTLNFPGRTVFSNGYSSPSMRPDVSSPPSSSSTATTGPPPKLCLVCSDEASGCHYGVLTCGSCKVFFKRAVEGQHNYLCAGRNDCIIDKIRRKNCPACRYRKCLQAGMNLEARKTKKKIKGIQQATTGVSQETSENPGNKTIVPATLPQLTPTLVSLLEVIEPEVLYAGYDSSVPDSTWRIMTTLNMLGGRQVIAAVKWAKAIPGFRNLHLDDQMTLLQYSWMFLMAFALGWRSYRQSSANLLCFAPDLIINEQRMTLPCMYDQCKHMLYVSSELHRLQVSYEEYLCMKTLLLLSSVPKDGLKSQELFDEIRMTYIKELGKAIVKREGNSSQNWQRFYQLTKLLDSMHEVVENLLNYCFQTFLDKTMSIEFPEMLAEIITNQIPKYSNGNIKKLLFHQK

Regarding `O=C(O)c1ccc2c(c1)nc(C(=O)NC1CCN(C3CC3)CC1)n2Cc1cc(-c2ccc(Cl)s2)on1`, the fluorescence, % of fluorescein in test [1] was -0.0247% [at 18.6 µM]. The fluorescence, % of fluorescent control in test [2] is 0.0923% [at 18.6 µM]; in [4], 0.116% [at 18.6 µM]; in test [6], -0.029% [at 18.6 µM]; in test [8] it was 0.0789% [at 18.6 µM]. For the same molecule, the activity change in test [3] was -0.024% [at 18.6 µM]. Moreover, the fluorescence, % of Rose Bengal in [5] is -0.135% [at 18.6 µM]. In test [7], the fluorescence, % of fluorescein control was -0.0042% [at 18.6 µM].
With `Nc1ccccc1Nc1ccccc1`, the outcome in test [1], in test [3], in [4], in [5], in test [6] and in test [7] was inactive. Moreover, in test [8], the molecule was classed as inactive. The Potency result in test [2] was “inactive”.
Regarding `N#CCCCC(C#N)CCC#N` (centres undefined), the outcome in test [1], in test [3], in test [4], in [5], in [6] and in test [7] was inactive. In addition, the Potency entry in test [2] was “inactive”.
Regarding `Oc1ccc(CCNCCCCCCNCCc2ccccc2)cc1O`, the result in test [1], in test [3], in test [4], in [5], in [6] and in test [7] was inactive. The call in test [8] was inactive. The Potency entry in [2] is “inactive”.
Regarding `CCCCCCCCS`, the molecule was classed as inactive in [1], in test [3], in test [4], in [5], in test [6] and in test [7]. In test [8], the molecule was called inactive. In addition, the Potency result in test [2] is “inactive”.
For `C=CC(O)CCCCC` (centres undefined), the molecule was classed as inactive in [1], in test [3], in [4], in test [5], in [6] and in test [7]. The call in [8] was inactive. Moreover, the Potency entry in test [2] was “inactive”.
`O=C(OC1C[C@H]2CC[C@@H](C1)[N+]21CCCC1)C(O)(c1ccccc1)c1ccccc1` (some centres undefined): the result in test [1], in test [3], in [4], in test [5], in [6] and in test [7] was inactive. Further, in test [8], the call was inactive. Besides, in test [2], the Potency entry is “inactive”.
Regarding `C[Si](C)(C)O[Si](C)(C)O[Si](C)(C)C`, the result in test [1], in [3], in test [4], in test [5], in test [6] and in test [7] was inactive. For the same molecule, in test [8], the molecule was classed as inactive. Further, the Potency entry in test [2] was “inactive”.
Take `COc1cccc([C@H](O)C2CCN(CCc3ccc(F)cc3)CC2)c1OC`: the molecule was classed as inactive in [1], in [3], in [4], in [5], in test [6] and in test [7]. Also, in [8], the molecule was called inactive. The Potency entry in test [2] and in test [9] was “inactive” throughout.
Turning to `O=Cc1ccc(Cl)c([N+](=O)[O-])c1`, the result in test [1], in test [3], in [4], in test [5], in test [6] and in [7] was inactive. Further, the Potency entry in [2] is “inactive”.
Take `Cc1ccc2c(Cl)cc(Cl)c(O)c2n1`: the call in test [1], in test [3], in test [4], in test [5], in [6] and in [7] was inactive. Moreover, the molecule was classed as inactive in test [8]. In addition, the Potency result in [2] and in test [9] was “inactive” in each case. Further, the Potency in [10] was 16.9 µM (active).
In the case of `O=C1c2ccccc2C(=O)C1c1ccc2ccccc2n1`, the outcome in [1], in test [3], in test [4], in [5], in [6] and in [7] was inactive. Besides, the outcome in test [8] was inactive. The Potency entry in test [2], in [9] and in test [10] was “inactive” each time.
For the molecule `O=C(O)c1ccc(O)c(O)c1`, the outcome in test [1], in [3], in [4], in test [5], in test [6] and in test [7] was inactive. In [8], the molecule was classed as inactive. Also, the Potency entry in test [2], in test [9] and in [10] was “inactive” each time.
With `N#C[C@@H]1CC(F)(F)CN1C(=O)CNC1CC2CCC(C1)N2c1ncccn1` (some centres undefined), the molecule was called inactive in test [1], in [3], in test [4], in test [5], in test [6] and in test [7]. Further, the molecule was called inactive in [8]. The Potency result in test [2], in test [9] and in test [10] was “inactive” in each case.
As for `COC(=O)C(C)(C)C`, the molecule was classed as inactive in [1], in test [3], in [4], in test [5], in test [6] and in test [7]. The molecule was called inactive in test [8]. Also, the Potency result in [2], in test [9] and in test [10] was “inactive” throughout.
In the case of `COc1cc(CNC(=O)CCCC/C=C/C(C)C)ccc1O`, the call in test [1], in [3], in [4], in test [5], in [6] and in [7] was inactive. The molecule was classed as inactive in test [8]. Besides, the Potency entry in test [2], in test [9] and in test [10] was “inactive” throughout.
In the case of `c1ccc(-c2ccc(-c3ccccc3)cc2)cc1`, the fluorescence, % of fluorescein in test [1] was 0.0075% [at 18.6 µM]. Besides, the fluorescence, % of fluorescent control is -0.0624% [at 18.6 µM] in test [2], -0.201% [at 18.6 µM] in [4], 0.0163% [at 18.6 µM] in test [6] and -0.024% [at 18.6 µM] in test [8]. Further, the activity change in test [3] was -0.0551% [at 18.6 µM]. Besides, the fluorescence, % of Rose Bengal in [5] is -0.0264% [at 18.6 µM]. In addition, the fluorescence, % of fluorescein control in test [7] was -0.0394% [at 18.6 µM]. The Potency result in test [9] and in [10] was “inactive” throughout.
Regarding `CCCc1nc(C)c2c(=O)[nH]c(-c3cc(S(=O)(=O)N4CCN(CC)CC4)ccc3OCC)nn12`, the molecule was called inactive in test [1], in [3], in test [4], in test [5], in test [6] and in test [7]. In test [8], the outcome was inactive. Further, the Potency entry in test [2], in [9] and in test [10] was “inactive” in each case.
Consider `C/C(=C(\CCO)SS/C(CCO)=C(\C)N(C=O)Cc1cnc(C)nc1N)N(C=O)Cc1cnc(C)nc1N`, for which the molecule was classed as inactive in test [1], in test [3], in test [4], in test [5], in test [6] and in test [7]. Moreover, the molecule was called inactive in [8]. In addition, the Potency entry in [2], in test [9] and in [10] was “inactive” each time.
Regarding `C=CC(=O)NC(C)(C)C`, the outcome in [1], in [3], in [4], in [5], in [6] and in test [7] was inactive. Also, the outcome in [8] was inactive. In addition, the Potency result in test [2], in [9] and in [10] was “inactive” each time.
As to `CC(=O)S[C@H](C(=O)N[C@H]1Cc2ccccc2[C@H]2CCC[C@@H](C(=O)O)N2C1=O)C(C)C`, the result in test [1], in test [3], in test [4], in [5], in test [6] and in test [7] was inactive. The molecule was called inactive in test [8]. For the same molecule, the Potency entry in [2], in test [9] and in test [10] was “inactive” throughout.
As for `CC(C)(C)c1ccc(CCC=O)cc1`, the molecule was called inactive in test [1], in test [3], in test [4], in test [5], in [6] and in test [7]. Besides, the result in [8] was inactive. Further, the Potency result in test [2], in test [9] and in [10] was “inactive” each time.
`CCC(C)CCCC(C)(C)O` (centres undefined): the call in test [1], in test [3], in test [4], in [5], in [6] and in test [7] was inactive. Further, in [8], the molecule was classed as inactive. The Potency entry in test [2], in [9] and in test [10] was “inactive” throughout.
On to `CCC[Si](OC)(OC)OC`, for which the outcome in [1], in test [3], in test [4], in [5], in test [6] and in [7] was inactive. The outcome in test [8] was inactive. The Potency entry in [2], in test [9] and in [10] was “inactive” throughout.
With `CO[C@@H]1COCC[C@@H]1N[C@@H]1CC[C@@](C(=O)N2CCc3ncc(C(F)(F)F)cc3C2)(C(C)C)C1`, the result in test [1], in test [3], in test [4], in [5], in test [6] and in test [7] was inactive. The molecule was classed as inactive in test [8]. The Potency entry in [2], in test [9] and in test [10] was “inactive” each time.
